Results published in ChEMBL document CHEMBL3988442, “University of Dundee, Small-Polar-MMV Screening Library” (2021).

biological target: AMP-activated protein kinase, AMPK (Homo sapiens) (UniProt P54646+O43741+P54619+Q9UGJ0+Q9Y478+Q13131+Q9UGI9); assay: AMP-dependent Kinase enzyme assay. An in vitro enzyme assay that detects ADP turnover that is directly proportional to AMPK activity. This uses naive AMPK that is activated during the assay with MK-8722; assay type: functional; set-up: scale not given: direction of the effect not stated beside the values; details: 30 µM

Structure (SMILES) | Percent Effect
Cc1cnn(CC2CCN(CC(O)Cn3cccn3)CC2)c1 (stereo unspecified) | 11.8%
Cc1cc(C(=O)NC(C)Cc2ccc(N(C)C)cc2)n(C)n1 (stereo unspecified) | 11.6%
CN(Cc1ccc(OCC(=O)N2CCOCC2)cc1)S(C)(=O)=O | -30.8%
CCN(C)S(=O)(=O)N1CCC(C(O)c2ccc(F)cc2)CC1 (stereo unspecified) | -1.14%
Cc1cc(NC(=O)NCCO)nn1-c1ccc(Cl)cc1Cl | -2.67%
c1ccc(OCCNC2=NCCCN2)cc1 | -8.51%
Cc1c(Br)cccc1NC(=O)N(C)CCO | -2.37%
CCc1c(C)nn2c(O)cc(C3CCN(C(=O)c4cnn(C)c4)C3)nc12 (stereo unspecified) | 5.68%
Cc1cc(C(=O)N2CCNC(=O)C2)c(C)n1Cc1ccccn1 | -10.9%
Cc1cc(C(=O)NC(C)Cc2cccc(Cl)c2)n(C)n1 (stereo unspecified) | 10.6%
CC(C)Cc1cc(CNC(=O)c2cccc3c2OCC3)no1 | 3.36%
CN(CCCc1cnn(C)c1)Cc1cc2n(n1)CCCNC2 | -0.861%
COc1cc(N(C)Cc2cc(C(C)(C)C)n[nH]2)ncn1 | -15.7%
Cc1cncnc1C1CCN(C(=O)C2(C)CCCCN2C)CC1 (stereo unspecified) | 17%
Cc1cc(C)n(CC2CCN(CC(O)CN3CCOCC3)CC2)n1 (stereo unspecified) | -1.36%
CS(=O)(=O)Cc1noc(CN(Cc2ccco2)c2ccccc2)n1 | 3.02%
CC(=O)N1CCN(C(=O)NC(C)Cn2ccnc2)CC1 (stereo unspecified) | -4.12%
CC(C)COc1cncc(N2CCCN(c3ncccn3)CC2)n1 | 65.1%
Cc1cc(NCCc2nc(C)cs2)nc(-c2cccnc2)n1 | 5.81%
NC(=O)CC1CCCN(c2cncc(SCc3ccccc3)n2)C1 (stereo unspecified) | 25.3%
C=C(C)Cn1nc(C)c(CN2CCN(C3CCCCC3)C(=O)C2)c1C | 10.7%
